# Reference: publication PMC4336329 (PLoS ONE, 2015)
# The campaign covered roughly 310,000 compounds. About 14,000 (4.5%) showed an effect of 50% or more. The effect is printed as a negative number. For the sample, strong results were picked, then their nearest neighbours and some compounds at random.
# Target: human ether-à-go-go-related gene (hERG) potassium channel (human, UniProt Q12809)
# Experiment: primary screen, population patch clamp on CHO cells stably expressing hERG; higher = less effect of the substance
# 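Further: peak tail current of the secondary pulse compared with the same well before compound.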
# Chain of human ether-à-go-go-related gene (hERG) potassium channel (Q12809 whole entry, looked up): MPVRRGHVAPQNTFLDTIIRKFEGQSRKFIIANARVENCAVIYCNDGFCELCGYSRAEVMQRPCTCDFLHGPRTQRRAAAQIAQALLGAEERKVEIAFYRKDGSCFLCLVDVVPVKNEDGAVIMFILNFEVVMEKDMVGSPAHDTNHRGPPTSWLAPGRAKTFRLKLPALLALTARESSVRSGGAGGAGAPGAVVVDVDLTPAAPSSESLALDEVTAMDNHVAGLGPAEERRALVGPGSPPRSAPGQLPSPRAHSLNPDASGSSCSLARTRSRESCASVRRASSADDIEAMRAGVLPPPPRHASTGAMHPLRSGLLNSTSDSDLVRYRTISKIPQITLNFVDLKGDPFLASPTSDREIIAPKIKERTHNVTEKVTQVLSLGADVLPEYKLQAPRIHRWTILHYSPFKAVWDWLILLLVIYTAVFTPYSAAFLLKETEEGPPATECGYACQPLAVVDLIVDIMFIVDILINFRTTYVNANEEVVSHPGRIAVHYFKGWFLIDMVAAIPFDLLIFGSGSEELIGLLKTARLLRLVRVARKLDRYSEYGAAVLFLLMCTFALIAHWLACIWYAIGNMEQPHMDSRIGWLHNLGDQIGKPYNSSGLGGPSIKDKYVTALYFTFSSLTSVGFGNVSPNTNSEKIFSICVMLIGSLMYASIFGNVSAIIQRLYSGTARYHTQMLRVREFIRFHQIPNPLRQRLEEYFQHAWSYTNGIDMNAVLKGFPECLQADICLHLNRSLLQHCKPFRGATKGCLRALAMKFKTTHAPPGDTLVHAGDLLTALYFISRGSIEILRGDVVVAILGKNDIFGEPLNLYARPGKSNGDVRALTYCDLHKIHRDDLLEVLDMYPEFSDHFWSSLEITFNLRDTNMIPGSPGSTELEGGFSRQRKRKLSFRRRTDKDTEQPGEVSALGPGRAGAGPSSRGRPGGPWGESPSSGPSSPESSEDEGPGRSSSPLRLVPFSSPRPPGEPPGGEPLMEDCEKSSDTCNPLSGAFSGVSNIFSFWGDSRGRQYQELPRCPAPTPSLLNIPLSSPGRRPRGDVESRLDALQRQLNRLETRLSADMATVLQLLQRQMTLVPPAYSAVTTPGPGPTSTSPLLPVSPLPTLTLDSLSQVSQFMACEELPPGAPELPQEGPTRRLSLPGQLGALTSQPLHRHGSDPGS
row,SMILES,"hERG current change (%, negative = inhibition) at 10uM [%]"
1,CCN1CCN(C(=O)c2cc3nc(-c4ccccc4)cc(C(F)(F)F)n3n2)CC1,-22
2,COc1ccccc1CC(NC(C)=O)C(=O)NC1CCN(C(=O)Nc2ccccc2F)CC1 (stereo not drawn),28.3
3,COC(=O)C1CCN(C(=O)Nc2ccccc2)CC1,24.3
4,COc1ccc(CNC2CCSc3ccccc32)cc1OC.O=C(O)C(=O)O (stereo not drawn),9.97
5,N#Cc1cc2c(N)c(C(=O)Nc3ccccc3)sc2nc1N,8.83
6,C=CCn1c(CCNC(=O)c2ccccc2F)nnc1SCC(=O)Nc1nc(C)cs1,-5.2
7,COc1ccc(N2CCN(C(=O)CSc3nnc4c5cc(C)ccc5n(C)c4n3)CC2)cc1,-13.9
8,CCOC(=O)C1(Cc2ccccc2)CCCN(CCO)C1 (stereo not drawn),6.18
9,CCOC(=O)C(CCCOc1cccc(OC)c1)C(=O)OCC,-14.9
10,C=CCc1ccc(OCC(O)CN2CCC(Cc3ccccc3)CC2)c(OC)c1.Cl (stereo not drawn),-77.5
11,O=CN1CCN(C(=O)c2cccc([N+](=O)[O-])c2)CC1,-4.11
12,CN(Cc1ccccc1)c1nc2c(c(=O)n(C)c(=O)n2C)n1CCSc1ncccn1,-13.7
13,O=C(O)c1ccc(-n2cncn2)c([N+](=O)[O-])c1,11.6
14,C/C=C(\C)CN1CCC(n2nccc2NC(=O)c2ccc(OC)cc2)CC1,2.92
15,COc1ccc(CNC(=O)CNC(C)c2ccc(F)cc2)cc1.O=C(O)C(=O)O (stereo not drawn),5.06
16,O=C(O)c1ccc(Oc2ccccc2)o1,23.2
17,COc1ccccc1CNC(=O)N1CCN(c2ccccc2C)CC1,6.36
18,COc1ccc2c(c1)c(CC(=O)Nc1ccc(C)cc1)c(C)n2C(=O)c1ccc(Cl)cc1,-20.4
19,CCn1c2ccc(C)cc2c2nnc(SCCN3CCOCC3)nc21,-13.8
20,COc1cccc(Cn2c(=O)oc3ccccc32)c1,4.3
21,O=C(c1ccc(NS(=O)(=O)c2ccccc2)cc1)N1CCCC1,-8.95
22,Cc1cc2cc(CNC(=S)NC3CCCCC3)ccc2n1C,13.8
23,Cc1cc(NCCCn2ccnc2)n2ncc(-c3ccccc3)c2n1,-67.6
24,Cc1noc(C)c1CSCC(=O)Nc1nc2ccc(Oc3ccccc3)cc2s1,-13.6

row,SMILES,"hERG current change (%, negative = inhibition) at 10uM [%]"
1,CCCOP(=O)(c1ccc(N(C)C)cc1)C(O)c1ccc(Cl)cc1 (stereo not drawn),9.5
2,Cc1cc(C)nc(/N=C(\N)Nc2ccc(C(C)C)cc2)n1,-67.5
3,CN(C)S(=O)(=O)N1CCC(Oc2cccc(C(=O)NC3CCOC3)c2)CC1 (stereo not drawn),2.63
4,CCC(=O)N1N=C(c2cccs2)CC1c1ccc(C)cc1 (stereo not drawn),2.52
5,O=C(Nc1ccc([N+](=O)[O-])cc1)Nc1ccc2c(c1)OCCO2,24.6
6,CCCN(CCC)Cc1c(C(=O)N/N=C/c2ccncc2)nnn1-c1nonc1N,-64.1
7,O=C(CCCc1ccccc1)N1CCN(C2CCCCC2)CC1,-70.8
8,COc1ccc(C(C)NC(=S)NCc2ccc(F)cc2)cc1 (stereo not drawn),0.1
9,CCn1c(C)nc2cc(C(=O)OC)ccc21,14.3
10,COc1ccc(C(=O)N2CCN(c3ccccn3)CC2)cc1,3.55
11,O=C(C[n+]1ccc(C(=O)N/N=C/c2ccc(Br)cc2)cc1)c1ccccc1.[Br-],-63.6
12,Cc1ccc(N(CC(O)CN2CCCC2)S(=O)(=O)c2ccc(C)cc2)cc1.Cl (stereo not drawn),-76.4
13,Cc1ccc(NC(=O)COC(=O)C2CCN(c3ccc(C(F)(F)F)cn3)CC2)cc1,-1.26
14,Cn1c(CCN2CCCCC2)nc2cc(NC(=O)COc3ccccc3)ccc21,-78
15,CCOC(=O)c1c(C)[nH]c(C(=O)COC(=O)CNS(=O)(=O)c2ccc(C)cc2)c1C,11.8
16,O=C(COC(=O)c1ccccc1)Nc1cccc(S(=O)(=O)N2CCOCC2)c1,-26.5
17,Cc1ccc2[nH]c3c(c2c1)CN(C(=O)CN1CCCCC1)CC3,-31.8
18,COC(=O)c1ccc(OCCCCN2CC(C)OC(C)C2)cc1.O=C(O)C(=O)O (stereo not drawn),-20
19,CC[N+](C)(CC)CCCCOc1ccc2c(c1)C(=O)c1cc(OCCCC[N+](C)(CC)CC)ccc1-2.[I-],12.9
20,CCN(CC)S(=O)(=O)c1ccc(C)c(NC(=O)CNCc2ccccc2OC)c1.O=C(O)C(=O)O,-37.7
21,CCCCN(C)CCC(=O)Nc1ccc2c(c1)CCC2.Cl,-7.46
22,CCCN1CCC(=O)N([C@H](CO)c2ccccc2)CC1,9.36
23,COc1ccc(N2CCN(C3CCCN(S(=O)(=O)c4ccccc4)C3)CC2)cc1 (stereo not drawn),-31.1
24,OC1CCCN(Cc2nc(Cc3ccccc3Cl)no2)C1 (stereo not drawn),9.94

row,SMILES,"hERG current change (%, negative = inhibition) at 10uM [%]"
1,CC(=O)Nc1ccc2c(c1)nc(CCN1CCN(C)CC1)n2C,-2.56
2,Cc1ccc(-c2nnc(SCC(=O)Nc3nc4c(s3)CCCC4)n2C)cc1,6.99
3,Cc1ccc(C[n+]2cc(-c3ccc(Cl)cc3)n3c2CCC3)cc1.[Cl-],-51.3
4,Cc1cc(C)cc(OCC(O)CN2CCN(Cc3ccc4c(c3)OCO4)CC2)c1.Cl (stereo not drawn),-76
5,O=C(NCCCO)C(=O)NCC1OCCCN1S(=O)(=O)c1cccs1 (stereo not drawn),-10.6
6,COc1ccc(C(=O)N(C)C2CCCCC2)cc1S(=O)(=O)N1CCOCC1,-3.28
7,Cc1ccc(C(=O)Nc2ccccc2N2CCCC2)cc1S(=O)(=O)N1CCOCC1,-51.2
8,Cc1ccccc1NC(=O)NC1(C(=O)N2CCCC2)CCCCC1,9.33
9,O=C(C1CCCN(S(=O)(=O)c2ccccc2)C1)N1CCN(c2ccccc2)CC1 (stereo not drawn),-54.8
10,O=[N+]([O-])c1ccc(N2CCN(C(=S)Nc3ccc(F)cc3F)CC2)cc1,-18.5
11,CCCNC(=O)c1nn2cc(Br)cnc2c1Cl,-73.2
12,COc1ccc(NC(=O)CCCNS(=O)(=O)c2cccs2)cc1,2.91
13,COc1ccccc1C1CCN(c2ccc(CO)cc2[N+](=O)[O-])CC1,4.52
14,COc1cccc(C2CC(c3ccccc3Cl)n3nnnc3N2)c1 (stereo not drawn),-12.1
15,Cc1cc(N/N=C/c2ccccc2)nc(N)n1,-14.5
16,CC1CCN(CC(O)COC2CC(C)CCC2C(C)C)CC1.Cl (stereo not drawn),-70.4
17,O=Cc1cc([N+](=O)[O-])ccc1N1CCOCC1,-19.3
18,O=C(C1CCCN(CCCc2ccccc2)C1)N1CCCCC1 (stereo not drawn),-38.8
19,COCCNC(=O)c1cc(-c2ccccn2)nc2ccc(S(=O)(=O)N3CCC(C)CC3)cc12,-61.8
20,O=C(CSc1nnc(Cc2cccs2)n1Cc1ccco1)Nc1ccc(Cl)cc1Cl,-57.1
21,Cc1cc(C)n(-c2nc(NCCCO)c3c4c(sc3n2)CCCC4)n1,-17.9
22,Cc1ccc(Cn2c(=N)c(S(=O)(=O)c3ccc(Br)cc3)cc3c(=O)n4ccccc4nc32)cc1,-6.27
23,O=C(C1COc2ccccc2O1)N1CCN(c2nc3c(F)cc(F)cc3s2)CC1 (stereo not drawn),-16.6
24,Cc1noc(C)c1COc1cccc(C(=O)OC(C)C(=O)Nc2ccc3c(c2)OCO3)c1 (stereo not drawn),-61.2

row,SMILES,"hERG current change (%, negative = inhibition) at 10uM [%]"
1,COc1ccc(CNC(=S)Nc2ccccc2)cc1,7.34
2,CCOc1cccc(OCCCOc2cccc3cccnc23)c1,-8.52
3,CCCCc1ncc(CN2CCN(Cc3ccc(C)cc3)C(CCO)C2)[nH]1 (stereo not drawn),-57.9
4,CN(C)S(=O)(=O)N1CCN(C(=O)c2ccccc2)CC1,8.25
5,c1ccc(-c2nc3ccccc3s2)nc1,4.67
6,CCCCNC(=O)C1CCC(CNS(=O)(=O)c2c(C)cc(C)cc2C)CC1 (stereo not drawn),3.09
7,CC(C)N1CCN(Cc2ccc3c(c2)Cc2ccccc2-3)CC1CCO (stereo not drawn),-52.4
8,COc1ccc(C(=O)NC2CCN(CC(=O)NCc3ccccc3)CC2)cc1,-24.4
9,Cc1cc(NC(=O)c2cccc(S(=O)(=O)N3CCC(C)CC3)c2)no1,0.978
10,COc1ccc(CN2CCCC(C(=O)N3CCCCC3)C2)cc1OC.O=C(O)C(=O)O (stereo not drawn),-25.5
11,OC1(CNCc2cn[nH]c2-c2cc3ccccc3o2)CCCCC1,-28.7
12,CCCN(CCC)CC(O)COc1ccc([N+](=O)[O-])cc1 (stereo not drawn),-77.1
13,COc1ccccc1OCCNC(=O)/C=C/c1ccc([N+](=O)[O-])cc1,-49.2
14,COc1ccc(Nc2cc3n(c(=O)n2)CCc2cc(OC)c(OC)cc2-3)cc1,4.8
15,CCOC(=O)c1cc2c(=O)n3ccccc3nc2n(CCOC)c1=NC(=O)C(C)(C)C,-4.45
16,COc1ccc(OC(=O)c2cn(C)nc2C(F)(F)F)cc1,-1.05
17,CC(C)NS(=O)(=O)c1ccc(CCC(=O)Nc2ccc3c(c2)OCO3)cc1,1.66
18,CCN(CC)C(=O)CSc1ncnc2c1cnn2Cc1ccccc1,-19.9
19,Cc1cc(C)c(C(=O)COC(=O)c2cc([N+](=O)[O-])ccc2N2CCOCC2)cc1C,-4.07
20,CCN(CC)S(=O)(=O)c1ccc(NCc2ccccc2)nc1,-11.3
21,COc1ccc(/C=C/C(=O)NCCc2ccc(S(N)(=O)=O)cc2)cc1,3.55
22,CCCCCCC(O)(CCN1CCCCC1)c1ccccc1.Cl (stereo not drawn),-70.3
23,COc1ccc(NC(=O)CCNS(=O)(=O)c2ccc3c(c2)CCC(=O)N3)cc1,-2.85
24,Cc1nn(C(C)C(=O)NCCCN(Cc2ccccc2)C(C)C)c(=O)c2c1sc1ccccc12 (stereo not drawn),-11.7
